Drawing on PubChem BioAssay, this text covers z-score and composite z-score for 8 compounds.

Assay [1] in a line: compound effects on lung adenocarcinoma cell viability – A549, calcein-AM fluorescence, 48 h, basal, profiling panel (AID 1162). Note: test concentration not given here. The settings on record: higher = more signal.
The nature of assay [2]: compound effects on differentiated 3T3-L1 adipocyte viability – cell-based, 3T3-L1 adipocytes, calcein-AM fluorescence, 48 h, basal, profiling panel (AID 1163). Note: test concentration not given here. The settings on record: 3T3-L1 adipocytes viability, higher = more signal.
Assay [3] in a line: compound effects on hepatocellular carcinoma cell viability – HepG2, calcein-AM fluorescence, 48 h, basal, profiling panel (AID 1164). Note: test concentration not given here. Conditions: higher = more signal.
A short description of assay [4]: compound effects on multiple myeloma cell viability – MM1S, calcein-AM fluorescence, 48 h, basal, profiling panel (AID 1165).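 Note: viability of MM1S multiple myeloma cells under basal unstimulated conditions; test concentration not given here.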 The settings on record: higher = more signal.
Assay [5] can be described thus: calcein-AM signal in unstimulated myeloma cells – cell-based, calcein-AM fluorescence, 48 h, PK04 Diversity Set, profiling panel (AID 1166).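 Note: cells grown under basal conditions without added stimulus; test concentration not given here.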 The settings on record: RPMI8226 myeloma viability, higher = more signal.
A short description of assay [6]: JC-1 mitochondrial signal, unstimulated HepG2 cells – cell-based, JC-1 fluorescence, 24 h, 100 nL compound, profiling panel (AID 1167). Note: test concentration not given here. Conditions: HepG2 mitochondrial potential, higher = more signal.
Assay [7] can be described thus: JC-1 mitochondrial signal, unstimulated adipocytes – cell-based, JC-1 fluorescence, 3T3-L1 adipocytes, 24 h, 100 nL compound, profiling panel (AID 1168). Note: test concentration not given here. The settings on record: JC-1 mitochondrial fluorescence, higher = more signal, called active from +8 up or from −8 down.
A short description of assay [8]: JC-1 mitochondrial signal, unstimulated myeloma cells – cell-based, JC-1 fluorescence, RPMI8226, 24 h, 100 nL compound, profiling panel (AID 1169). Note: test concentration not given here. Conditions: JC-1 mitochondrial potential fluorescence, higher = more signal.
Assay [9] can be described thus: JC-1 mitochondrial signal, unstimulated MM1S myeloma – cell-based, JC-1 fluorescence, 24 h, 100 nL compound, profiling panel (AID 1170). Note: test concentration not given here. The settings on record: MM1S mitochondrial potential, higher = more signal.
The nature of assay [10]: resazurin metabolic signal in A549 cells – cell-based, resazurin fluorescence, 24 h, PK04 Diversity Set, profiling panel (AID 1171). Note: test concentration not given here. Conditions: A549 viability, higher = more signal, called active from +8 up or from −8 down.
Assay [11] in a line: resazurin metabolic signal in HepG2 cells – cell-based, resazurin fluorescence, 24 h, PK04 Diversity Set, profiling panel (AID 1172). Note: test concentration not given here. The settings on record: HepG2 viability, higher = more signal.
Assay [12] in a line: budding yeast growth changes without added modifier – OD600, strain BY4716, 24 h, basal condition, primary screen (AID 1173). The settings on record: S. cerevisiae BY4716 growth, OD600, 24 h; higher = more signal, called active from +8 up or from −8 down.
Assay [13] can be described thus: viability profiling in MM1S myeloma cells – cell-based, resazurin fluorescence, basal, 24 h, PK04 Diversity Set, profiling panel (AID 1174). Note: test concentration not given here. Conditions: higher = more signal, called active from +8 up or from −8 down.
Assay [14] has as its target Dihydroorotate dehydrogenase (quinone), mitochondrial (Plasmodium falciparum (isolate 3D7)) (UniProt Q08210). Description: inhibition of P. falciparum DHODH – biochemical, C-terminal His tag, absorbance 600 nm, primary screen (AID 1175).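 Note: recombinant parasite enzyme with a five histidine tag at its C terminus; test concentration not given here.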 Conditions: PfDHODH enzyme, DCIP absorbance 600 nm; higher = more signal, called active from +8 up or from −8 down.
Assay [15] is described as follows: inhibition of PAO1 biofilm formation – strain PAO1, LB-PBS medium, absorbance 600 nm, primary screen (AID 1176). Note: test concentration not given here. The settings on record: P. aeruginosa PAO1 growth/biofilm, A600, 12 h; higher = more signal.
A short description of assay [16]: growth modulation of vineyard yeast isolate – strain RM11-1a, OD600, basal, 24 h, primary screen (AID 1177).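 Note: cultures grown under basal conditions with no added stressor; test concentration not given here.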 Conditions: S. cerevisiae RM11-1a growth, OD600, 24 h; higher = more signal, called active from +8 up or from −8 down.
Assay [17] can be described thus: growth of efflux-deficient E. coli DRC39 – strain DRC39, OD650, 24 h, E. coli filamentation inducers, primary screen (AID 1178).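 Note: growth measured as culture turbidity by optical density at 650 nm; test concentration not given here.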 Conditions: E. coli DRC39 acrAB, higher = more signal, called active from +8 up or from −8 down.
Assay [18] in a line: growth of efflux-deficient E. coli DRC39 – strain DRC39, OD650, 48 h, E. coli filamentation inducers, primary screen (AID 1179).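 Note: screen aims at cell division blockers that make cells filament.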 Conditions: E. coli DRC39 delta-acrAB growth, higher = more signal, called active from +8 up or from −8 down.
Assay [19] can be described thus: viability profiling in RPMI8226 myeloma cells – cell-based, resazurin fluorescence, basal, 24 h, PK04 Diversity Set, profiling panel (AID 1180).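 Note: RPMI8826 multiple myeloma cell line at 5000 cells per well; test concentration not given here.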 The settings on record: higher = more signal.
The target of assay [20] is E3 ubiquitin-protein ligase XIAP (Homo sapiens) (UniProt P98170). Kind of assay: small molecules binding XIAP protein – biophysical, small-molecule microarray, fluorescence 635 nm, primary screen (AID 1181).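 Note: score merges 667 nm emission and signal to noise over triplicate slides.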 Conditions: higher = more signal.
Sequence of E3 ubiquitin-protein ligase XIAP (Homo sapiens) (P98170 whole entry, looked up): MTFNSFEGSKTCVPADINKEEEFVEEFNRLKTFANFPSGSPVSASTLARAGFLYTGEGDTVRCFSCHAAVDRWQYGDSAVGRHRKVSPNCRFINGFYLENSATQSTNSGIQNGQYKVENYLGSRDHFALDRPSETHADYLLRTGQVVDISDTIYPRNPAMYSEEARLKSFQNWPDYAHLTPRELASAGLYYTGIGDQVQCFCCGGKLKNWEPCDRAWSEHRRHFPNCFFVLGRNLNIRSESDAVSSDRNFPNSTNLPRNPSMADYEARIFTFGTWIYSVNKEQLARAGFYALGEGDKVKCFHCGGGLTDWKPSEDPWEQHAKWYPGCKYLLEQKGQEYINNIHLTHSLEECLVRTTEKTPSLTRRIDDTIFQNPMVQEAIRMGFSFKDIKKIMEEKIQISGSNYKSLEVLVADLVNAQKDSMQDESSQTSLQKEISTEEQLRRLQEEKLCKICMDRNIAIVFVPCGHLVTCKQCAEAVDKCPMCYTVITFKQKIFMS

SMILES strings stand for the structures. Active and inactive are the calls of the source. Unless noted, the rule behind the calls is not given here.

Sequence of Dihydroorotate dehydrogenase (quinone), mitochondrial (Plasmodium falciparum (isolate 3D7)) (Q08210 whole entry, looked up): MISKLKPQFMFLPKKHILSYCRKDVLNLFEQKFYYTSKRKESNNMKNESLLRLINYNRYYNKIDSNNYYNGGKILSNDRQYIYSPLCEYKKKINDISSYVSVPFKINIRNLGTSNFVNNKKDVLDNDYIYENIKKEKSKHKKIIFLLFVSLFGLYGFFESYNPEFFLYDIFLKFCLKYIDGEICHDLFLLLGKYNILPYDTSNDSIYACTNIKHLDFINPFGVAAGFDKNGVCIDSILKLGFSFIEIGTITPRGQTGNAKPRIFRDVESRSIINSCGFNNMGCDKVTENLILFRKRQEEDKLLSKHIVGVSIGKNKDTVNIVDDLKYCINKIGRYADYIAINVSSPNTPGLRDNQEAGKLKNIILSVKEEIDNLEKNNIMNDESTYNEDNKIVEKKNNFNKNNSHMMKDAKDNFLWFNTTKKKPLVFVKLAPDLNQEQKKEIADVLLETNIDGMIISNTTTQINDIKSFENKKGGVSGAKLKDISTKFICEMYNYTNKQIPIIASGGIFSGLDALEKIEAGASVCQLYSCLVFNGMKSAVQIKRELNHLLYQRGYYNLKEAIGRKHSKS

With `C=CCNC(=O)[C@@H]1[C@H]2C(=O)O[C@H](c3ccccc3)[C@H](c3ccccc3)N2[C@H](c2ccccc2OCCO)[C@@]12C(=O)N(C(=O)OCCOC)c1ccccc12`, the z-score is -0.798 in assay [1]; 0.955 in assay [2]; -1.69 in assay [3]; -2.24 in assay [4]; -3.37 in assay [5]; -0.186 in assay [6]. Moreover, the z-score is 0.149 (inactive) in [7]; -0.813 in assay [8]; -0.287 in assay [9]; -2.03 (inactive) in [10]; -1.59 in assay [11]; 1.86 (inactive) in [12]. The z-score was -1.12 (inactive) in assay [13]; 2.26 (inactive) in assay [15]; 3.27 (inactive) in assay [16]; 0.0191 (inactive) in [17]; -0.476 (inactive) in assay [18]; -1.65 in assay [19]. For the same compound, the composite z-score is 0.693 (inactive) in [14] and -0.0559 in [20].
Turning to `OCCCC1=CC(c2cccs2)N(Cc2cc3c(cc2Br)OCO3)CC1` (stereo not given), the z-score was -0.433 in assay [1]; 1.03 in assay [2]; 0.145 in assay [3]; -1.44 in assay [4]; -1.52 in assay [5]; -0.578 in [6]. The z-score is -0.359 (inactive) in assay [7]; -0.707 in assay [8]; -0.145 in assay [9]; -0.178 (inactive) in assay [10]; -0.429 in assay [11]; -2.09 (inactive) in assay [12]. The z-score in assay [13] is -0.643 (inactive); in assay [15], 0.531 (inactive); in assay [16], -0.174 (inactive); in assay [17], -0.341 (inactive); in [18] it was -0.681 (inactive); in assay [19], -0.829. Besides, the composite z-score was -0.966 (inactive) in assay [14] and 0.019 in [20].
For `O=C1C2C=CC(C(O)c3cc(C(F)(F)F)cc(C(F)(F)F)c3)N(n3cnnc3)C2C(=O)N1Cc1ccccc1` (stereo not given), the z-score in assay [1] was -0.416; in [2] it was 0.649; in [3], -0.167; in assay [4] it was 0.0347; in assay [5] it was -1.41; in [6], -0.605. Also, the z-score in assay [7] was -1.62 (inactive); in assay [8], 0.11; in [9] it was 0.914; in assay [10] it was -0.226 (inactive); in [11] it was -0.064; in assay [12] it was -1.01 (inactive). For the same compound, the z-score was -0.497 (inactive) in assay [13]; 0.933 (inactive) in assay [15]; 1.09 (inactive) in assay [16]; 0.375 (inactive) in assay [17]; 0.589 (inactive) in [18]; -0.394 in assay [19]. For the same compound, the composite z-score in assay [14] was 0.861 (inactive); in [20], 0.0945.
In the case of `COc1ccc(C(=O)Nc2ccc(CN3C(=O)[C@]4(O[C@H](CCO)[C@@H]([Si](C)(C)c5ccc(OC)cc5)[C@@H]4C)c4ccccc43)cc2)cc1`, the z-score in assay [1] is -3.8; in assay [2] it was -0.0656; in assay [3], -4.64; in assay [4], -2.62; in assay [5], -4.35; in assay [6] it was -2.72. Moreover, the z-score in [7] was 1.36 (inactive); in [8], -1.06; in [9], -2.28; in assay [10] it was -3.79 (inactive); in assay [11], -5.44; in assay [12], -3.84 (inactive). Further, the z-score in assay [13] was -9.1 (active); in assay [15] it was 2.16 (inactive); in assay [16], 4.35 (inactive); in [17], 0.65 (inactive); in [18], -0.416 (inactive); in assay [19] it was -6.25. Also, the composite z-score in [14] is 0.132 (inactive); in assay [20], 0.0623.
In the case of `CCCC=C(CCC)[C@@H](NC(=O)c1cccs1)c1ccc(C(F)(F)F)cc1`, the z-score was -1.43 in [1]; 0.203 in assay [2]; -0.809 in [3]; -1.41 in assay [4]; -4.35 in [5]; 1.34 in assay [6]. Moreover, the z-score in assay [7] was -0.229 (inactive); in assay [8] it was -0.393; in [9], -1.71; in assay [10] it was 1.73 (inactive); in [11], 0.74; in assay [12] it was 0.872 (inactive). Besides, the z-score in assay [13] is 0.116 (inactive); in [15], 1.69 (inactive); in assay [16], 0.196 (inactive); in assay [17], 0.224 (inactive); in [18], -0.262 (inactive); in [19], 0.455. The composite z-score in assay [14] was -4.81 (inactive); in [20], 0.309.
On to `COc1cc2c(cc1O)C(C1CC1)N(Cc1sc3ccccc3c1Cl)CC2` (stereo not given), for which the z-score in assay [1] was -4; in assay [2], 0.0337; in [3], -4.15; in assay [4] it was -3.32; in assay [5], -4.44; in [6], -3.67. The z-score in assay [7] was -1.07 (inactive); in assay [8], -0.858; in [9], -0.539; in assay [10], -0.663 (inactive); in assay [11] it was -1.58; in [12] it was -18.3 (active). Also, the z-score is -0.789 (inactive) in assay [13]; -1.33 (inactive) in [15]; -22 (active) in assay [16]; 0.531 (inactive) in assay [17]; -0.75 (inactive) in assay [18]; -1.42 in assay [19]. Besides, the composite z-score in assay [14] is -0.931 (inactive); in assay [20] it was -0.031.
With `NC(=O)NCC#Cc1ccc2c(c1)[C@]1(C(=O)N2)[C@H](C(=O)Nc2nc3ccccc3s2)[C@H]2C(=O)O[C@H](c3ccccc3)[C@H](c3ccccc3)N2[C@@H]1c1ccccc1OCCO`, the z-score was -0.38 in assay [1]; 2.01 in assay [2]; 0.374 in assay [3]; -0.513 in [4]; -1.12 in [5]; -3.23 in assay [6]. The z-score in [7] is 2.92 (inactive); in assay [8] it was -0.517; in assay [9] it was -0.815; in assay [10] it was 0.28 (inactive); in assay [11], 0.446; in assay [12], 0.32 (inactive). Also, the z-score in assay [13] is -0.784 (inactive); in assay [15] it was 1.6 (inactive); in assay [16] it was 1.8 (inactive); in [17] it was -0.846 (inactive); in assay [18] it was -0.728 (inactive); in assay [19], -0.651. For the same compound, the results for the composite z-score in assay [14] and in assay [20] were 2.26 (inactive) and 0.711, respectively.
Regarding `Cc1ccc(N2C(=O)c3ccccc3[C@@H](C(=O)NC3CC3)[C@@H]2c2ccc(CO)cc2)nc1`, the z-score in assay [1] is -0.684; in [2], 0.516; in [3] it was -0.774; in assay [4], 0.0291; in [5], -2.27; in [6], -0.0756. For the same compound, the z-score was -0.289 (inactive) in assay [7]; 0.755 in [8]; -0.446 in [9]; 0.771 (inactive) in [10]; -0.0178 in [11]; -0.625 (inactive) in assay [12]. Besides, the z-score in assay [13] is 0.584 (inactive); in assay [15], 0.0714 (inactive); in [16], -0.155 (inactive); in assay [17], 0.659 (inactive); in assay [18], 0.188 (inactive); in assay [19] it was 0.154. The values for the composite z-score in assay [14] and in [20] were -0.162 (inactive) and -0.128, respectively.
